Assay outcomes deposited in PubChem by several laboratories.
TRPM1 prom inh – reduces MITF-dependent TRPM1 promoter luciferase signal; hit rate 0.83% among 330,000; SK-MEL-5 TRPM1 promoter luciferase, 24 h; inhibition, % at 12.5 µM; AID 488899;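 active = mean inhibition across replicates of 60% or more, whatever share of single replicates reaches that level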
HIF-2a inh – HIF-2a inhibition | 786-0 RCC cells HIF-2a reporter, luciferase luminescence, overnight | inhibition, % at 18.8 µM | hit rate 0.72% among 360,000;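 active = inhibition of the luminescence signal of 40% or more relative to plate controls, in a single-dose primary screen at 18.75 µM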
ABHD5-PLIN5 inh – ABHD5-PLIN5 protein interaction inhibition; Q00G26+Q8WTS1; Split G. princeps luciferase complementation, luminescence, 4 h; inhibition, % at 4 µM; hit rate 0.78% among 360,000;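 active = inhibition above the mean inhibition across every tested compound plus 3 SD, cut at about 22% in these data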;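 note: 0% = DMSO only wells and the 100% control is not disclosed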
Peg3 promoter – reduces Peg3 promoter-driven luciferase expression in HeLa | HeLa PEG-Prom luciferase reporter, luminescence, overnight | inhibition, % at 20 µM | hit rate 1.7% among 360,000 | AID 588405;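 active = inhibition of at least 50% at 20 µM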
CF NFkB inh – cystic fibrosis NF-kB activation inhibition. KKLEB NF-kB-GFP reporter, PAF-induced, GFP fluorescence overnight. inhibition, % at 5 µM. hit rate 0.86% among 360,000;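 active = at least 50% inhibition at 5 µM, scaled per plate between neutral and stimulator controls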;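 note: PAF is a Pseudomonas aeruginosa culture filtrate used as stimulus; plate controls were PAF-stimulated DMSO wells for no effect and unstimulated DMSO wells for full effect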
KKLEB tox – CF airway cell cytotoxicity counter-screen | KKLEB CF airway cells viability, ATPlite luminescence, overnight; active compounds read low; cells stimulated with P. aeruginosa culture filtrate | activity change (cytotoxicity), % at 5 µM | hit rate 0.36% among 360,000;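 active = corrected activity change at or below -50% at 5 µM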
Mdm2 MdmX conf – confirmation of inhibitors of human Mdm2/MdmX interaction, set 2; shares compounds with HIF-2a inh; SaOS-2 split-luciferase Mdm2/MdmX complementation, luminescence; inhibition, % at 8 µM; hit rate 99% among 740;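 active = mean inhibition of the luminescence signal across two replicates at or above 26 percent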
Target sequence (O15151 whole entry, looked up): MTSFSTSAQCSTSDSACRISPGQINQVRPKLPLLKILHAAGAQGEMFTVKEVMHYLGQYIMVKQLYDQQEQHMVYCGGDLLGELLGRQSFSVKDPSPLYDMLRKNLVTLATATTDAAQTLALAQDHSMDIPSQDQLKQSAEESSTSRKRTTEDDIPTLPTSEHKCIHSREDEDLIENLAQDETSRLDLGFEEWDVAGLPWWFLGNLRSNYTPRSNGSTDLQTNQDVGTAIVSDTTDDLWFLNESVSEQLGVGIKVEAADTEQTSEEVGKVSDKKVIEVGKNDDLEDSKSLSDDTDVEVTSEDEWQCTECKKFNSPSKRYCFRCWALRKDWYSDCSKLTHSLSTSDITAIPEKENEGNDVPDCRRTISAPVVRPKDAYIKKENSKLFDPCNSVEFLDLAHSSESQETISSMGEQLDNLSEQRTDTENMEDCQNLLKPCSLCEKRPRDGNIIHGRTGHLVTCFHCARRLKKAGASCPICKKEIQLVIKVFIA
Target sequence (Q00987 whole entry, looked up): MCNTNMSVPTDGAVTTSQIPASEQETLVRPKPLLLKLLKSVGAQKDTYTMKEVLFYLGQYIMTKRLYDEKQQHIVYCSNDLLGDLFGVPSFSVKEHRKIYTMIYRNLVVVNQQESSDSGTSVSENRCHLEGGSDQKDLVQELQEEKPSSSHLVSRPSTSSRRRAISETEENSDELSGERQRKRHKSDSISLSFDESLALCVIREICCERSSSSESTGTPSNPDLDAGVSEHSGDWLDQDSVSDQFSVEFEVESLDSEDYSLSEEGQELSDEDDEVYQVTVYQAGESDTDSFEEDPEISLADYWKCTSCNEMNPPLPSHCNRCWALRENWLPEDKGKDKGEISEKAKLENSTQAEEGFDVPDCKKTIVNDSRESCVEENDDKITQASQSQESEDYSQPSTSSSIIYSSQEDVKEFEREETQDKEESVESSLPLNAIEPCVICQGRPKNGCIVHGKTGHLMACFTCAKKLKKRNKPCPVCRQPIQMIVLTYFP
HIF-2a conf – HIF-2a inhibition, single concentration confirmation. shares compounds with HIF-2a inh. 786-0 RCC cells, HIF-2a luciferase reporter luminescence, overnight. inhibition, % at 18.8 µM. hit rate 56% among 1,800;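 active = mean inhibition across four replicates of at least 40 percent at the single tested concentration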
HIF-1a counter – inhibits HIF-1a reporter, a counter-screen for HIF-2a inhibitors. shares compounds with HIF-2a inh. hit rate 72% among 1,800. AID 651589. MiaPaCa-2 HIF-1a luciferase reporter, desferoxamine, overnight. inhibition, % at 18.8 µM;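 active = mean inhibition of the reporter signal across four replicates at the single tested dose of 50% or more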
* = called active by the depositor; u = inconclusive; x = not tested or not shown. Most compounds without a hit are left out; they make up all but 3.1% or so of the library.

SMILES	TRPM1 prom inh	HIF-2a inh	ABHD5-PLIN5 inh	Peg3 promoter	CF NFkB inh	KKLEB tox	Mdm2 MdmX conf	HIF-2a conf	HIF-1a counter
CC(=O)N1c2ccc(S(=O)(=O)N3CCCCC3)cc2CC1C(=O)Nc1cccc(C)c1 (stereo not given)	2.5	-1.8	4.0	-2.3	-14.4	31.0	x	x	x
O=C(CCCc1ccccc1)NCc1ccccc1Cl	-7.3	-80.2	3.8	-77.1	16.0	-12.2	x	x	x
COc1ccc(CNc2ncc(-c3ccc(F)cc3)n2C)c2ccccc12	53.1	40.9*	6.0	59.5*	4.0	-5.4	x	92.7*	104.1*
CC(=O)Nc1ccc(OCC(=O)c2ccc(C)cc2C)cc1	-3.7	64.4*	2.1	-20.8	-2.8	7.0	x	85.0*	35.5
O=C(c1cccs1)c1ccc(-c2cccs2)s1	1.0	-20.5	-0.2	-40.9	-1.4	-25.6	x	x	x
Cc1ccc(C2=[N+]([O-])C3(CCCCC3=O)N(O)C2(C)C)cc1 (stereo not given)	6.5	43.7*	-1.1	3.4	7.2	-10.9	x	21.3	15.1
Cc1cccc(Oc2sc(C(=O)c3ccccc3)c(N)c2C#N)c1	2.9	43.3*	-4.4	42.2	36.6	-26.4	x	19.5	42.7
Cc1cc(N2CCN(c3ccc(C(F)(F)F)cc3[N+](=O)[O-])CC2)c2ccccc2n1	9.7	17.0	6.6	10.4	4.0	1.0	x	x	x
CCC[C@@H](CNC)NC[C@H](Cc1ccccc1)NCCCCc1ccccc1	93.6*	-2.3	4.5	99.2*	5.1	-15.7	103.2*	x	x
CC(C)C1C(=O)N(Cc2cn(CCC3OCCO3)nn2)CCS(=O)(=O)N1Cc1ccc(-c2ccc(Cl)cc2)cc1 (stereo not given)	x	-32.9	1.1	45.7	5.7	-12.4	x	x	x
CCOc1ccccc1CNC(=O)C1CCN(c2nnc(C)c3c(C)n(-c4ccc(C)cc4)nc23)CC1	95.7*	70.5*	17.3	97.0*	-47.6	-21.0	x	51.4*	97.8*
COc1ccccc1N(Cc1cc(=O)[nH]c2ccccc12)C(=O)c1ccccc1	2.7	67.3*	-10.6	15.2	-19.1	13.1	x	-4.4	1.9
Cc1ccc(NC(=S)NC(NC(=O)c2ccccc2C)C(Cl)(Cl)Cl)c(C)c1 (stereo not given)	-0.3	11.0	-6.0	28.7	18.3	2.0	x	x	x
O=[N+]([O-])c1ccc2nc(Cl)nc(-c3ccccc3)c2c1	13.5	19.3	5.7	20.2	-21.2	5.9	101.2*	x	x
Cc1nc(SCc2ccc(C(=O)O)cc2)nc2c1CCCC2	2.0	82.3*	12.8	15.0	0.4	0.5	x	88.9*	61.7*
COc1cc(OC)cc(-c2cc3nc(C)c(CCC(=O)O)c(C)n3n2)c1	x	81.6*	0.7	31.9	1.0	-6.9	x	89.7*	85.7*
Cc1[nH]n(-c2ccccc2)c(=O)c1N=Nc1c(O)cc(S(=O)(=O)N(C)C)c2ccccc12	57.8	-12.8	-1.8	61.7*	5.2	-7.6	89.5*	x	x
CC(=O)Nc1ccc(Sc2ccc([N+](=O)[O-])o2)cc1	94.6*	91.2*	10.9	96.8*	89.5*	-50.5*	x	94.1*	102.5*
COc1ccc(C2NC(=O)c3ccccc3N2)cc1OC (stereo not given)	-38.5	-135.2	-2.1	-92.7	8.0	-8.1	x	x	x
O=c1c2cc(Br)ccc2[nH]c(=S)n1Cc1ccccc1	1.3	6.8	-3.5	37.8	-11.7	1.4	x	x	x
COc1cc(NCCCC(C)N)c2ncccc2c1 (stereo not given)	9.2	83.8*	-8.3	44.7	-12.2	-9.7	x	18.9	90.1*
OCCCNc1cc(-c2ccnc(Nc3cccc(Cl)c3)n2)ccn1	u	-23.8	9.2	103.4*	86.5*	10.6	103.0*	x	x
Cc1nn(C)cc1S(=O)(=O)Nc1ccc2c(c1)OCCO2	-9.7	40.6*	4.0	21.9	-15.0	4.1	x	44.5*	55.9*
Cn1cc(SCC(=O)O)c2ccccc21	7.4	-0.4	6.8	-1.7	-11.5	1.3	x	x	x
CSc1nc(N)c2c(n1)N(C)C=NS2(=O)=O	-1.7	-6.4	-0.5	-3.8	5.8	3.0	x	x	x
SMILES	TRPM1 prom inh	HIF-2a inh	ABHD5-PLIN5 inh	Peg3 promoter	CF NFkB inh	KKLEB tox	Mdm2 MdmX conf	HIF-2a conf	HIF-1a counter
O=C(O)c1ccc(Cl)c(S(=O)(=O)N2CCCC2)c1	-5.4	41.4*	4.7	8.2	-7.7	5.6	x	1.4	1.4
Cc1ccc(C(C(=O)NC(C)(C)C)N(Cc2ccco2)C(=O)Cn2nnc(-c3cccs3)n2)cc1 (stereo not given)	3.9	20.5	-4.5	17.9	3.5	-2.2	x	x	x
Cn1nnnc1Sc1ncnc2scc(-c3ccc(C(F)(F)F)cc3)c12	81.6*	94.4*	14.6	96.9*	72.5*	-59.4*	100.0*	98.1*	102.5*
CCC1NC(=O)c2cc3ccccc3cc2-n2c1nc1cc(C)cc(C)c1c2=O (stereo not given)	x	11.3	-3.9	12.6	-5.8	-11.3	x	x	x
COc1cccc(NC(=O)Nc2nc(-c3ccc(OC)c(OC)c3)cs2)c1	80.3*	-121.7	-7.0	105.4*	109.1*	-99.9*	103.0*	x	x
CCC1CCCCN1CCCNC(=O)C1CCN(Cc2nc(-c3ccc(Cl)cc3)oc2C)CC1 (stereo not given)	99.5*	15.8	0.7	79.7*	8.5	-16.9	102.5*	x	x
O=C(Cn1ccc(C(F)(F)F)n1)N/N=C/c1ccc(N2CCOCC2)cc1	0.2	8.4	1.2	2.5	7.8	10.5	x	x	x
O=C(Nc1ccccc1)C1Cc2c(-c3cccc(F)c3)ccnc2O1 (stereo not given)	x	3.9	9.5	18.0	-11.3	5.3	x	x	x
CC1C/C(=C/c2ccccn2)C(=O)/C(=C/c2ccccn2)C1 (stereo not given)	100.5*	93.9*	75.7*	100.3*	85.7*	-62.3*	102.7*	x	x
O=C1COc2ccc(C(=O)COC(=O)c3c(F)cccc3Cl)cc2N1	-14.4	-11.5	-12.2	-11.9	22.5	-13.6	x	x	x
COc1ccc(-n2nc(C#N)c(Cl)cc2=O)cc1	99.9*	91.0*	4.7	104.2*	76.6*	-14.8	103.2*	x	x
COc1cccc(-c2nn(-c3ccccc3)cc2CN2CCCO2)c1	-0.4	1.7	5.1	3.4	22.5	2.9	x	x	x
O=S(=O)(c1ccccc1)c1ncc(C(F)(F)F)cc1Cl	6.4	96.2*	21.8	70.6*	88.7*	-85.5*	x	3.8	13.5
Cc1cc(C)n(CCC(=O)N/N=C/c2c(O)ccc3ccccc23)n1	u	22.3	10.7	65.1*	-7.0	0.5	88.5*	x	x
CCNC(=O)C(=O)NCC(c1ccc2c(c1)OCO2)N1CCOCC1 (stereo not given)	1.8	6.9	4.1	-0.1	11.4	-3.9	x	x	x
Cc1ccc(NC(=O)c2cc(N3C(=O)C=CC3=O)ccc2N2CCOCC2)cc1Cl	78.1*	47.6*	21.7	92.6*	29.9	-9.1	x	67.7*	31.4
